Sampled rows, rich in hits. Any-hit rate of the full collection: about 0.9%.
CDC25B CDK2 inh – human CDC25B-CDK2/CyclinA binding inhibition. HTRF CDC25B-CDK2/CyclinA binding, anti-His/anti-Flag; hits give high values. z-score (test concentration not listed). AID 1259370. actives 0.72% (n = 94,000); in the data active = z-score above about 3.2
TAR Tat displ – HIV-1 TAR-Tat binding disruption; HIV-1 TAR RNA, Tat peptide displacement FRET; hits give high values; z-score (concentration not given with the values); actives 0.6% (n = 100,000); AID 1259389; active = z-score of 3 or more in at least 2 runs
Each line names hits and unclear results; the compound was inactive in the other large screens.

COc1cccc(O)c1O	TAR Tat displ 13.4 (no result: CDC25B CDK2 inh)
O=C(Cn1cnc2nc3c(cc2c1=O)CCCC3)NCc1ccc2c(c1)OCO2	none (no result: CDC25B CDK2 inh)
CC(=O)N1N=C(COc2ccc(Br)cc2)OC1c1ccc(C(C)C)cc1 (stereo not given)	none (no result: CDC25B CDK2 inh)
COc1ccc(N2CCCS2(=O)=O)cc1NS(=O)(=O)c1ccc(C)c(C)c1	none (no result: CDC25B CDK2 inh)
CC1=C(c2ccccc2)S(=O)(=O)NC1=NCCCN1CCN(c2cc(C)ccc2C)CC1	CDC25B CDK2 inh 13
Cc1cccc(-c2nc(-c3ccc4c(c3)nnn4C3CCCC3)no2)c1	none (no result: CDC25B CDK2 inh)
CCNc1nc2[nH]c(=O)cc(O)c2s1	CDC25B CDK2 inh 10.6
O=C(O)Cn1ncn2c(cc3cc(F)ccc32)c1=O	none
N#CC1=C2SCN(c3ccc(F)cc3)CN2C(=O)CC1c1cccc(Br)c1 (stereo not given)	CDC25B CDK2 inh 3.28
CCc1ccc(S(=O)(=O)Nc2cc(Br)c(O)c3ccccc23)cc1	CDC25B CDK2 inh 17.9 (no result: TAR Tat displ)
C[C@H]1c2cccc(O)c2C(O)=C2C(=O)[C@]3(O)C(O)=C(C(N)=O)C(=O)[C@@H](N(C)C)[C@@H]3[C@@H](O)[C@@H]21	TAR Tat displ 24
COC(=O)c1cc2oc3ccccc3c2n1CC(=O)NCc1ccco1	TAR Tat displ 8
CC(C)CNc1cc(N2CCN(C(=O)c3ccco3)CC2)c2noc3c2c1C(=O)c1ccccc1-3	none
O=C1O[C@H]([C@@H](O)CO)C(O)=C1O	none (no result: CDC25B CDK2 inh)
COc1cc2nc(Nc3ccc(F)cc3)nc(N)c2cc1OC	CDC25B CDK2 inh 13
CCN(CC)C(=O)Nc1ccc2snnc2c1	CDC25B CDK2 inh 9.12
CN(C)c1ccc(C2C3=C(CC(C)(C)CC3=O)Nc3cc4c(cc32)OCO4)cc1 (stereo not given)	none
O=C(C1CCN(c2nc3cccnc3s2)CC1)N1CCc2ccccc2C1	none (no result: CDC25B CDK2 inh)
CC12CN3CC(c4ccccc4)(CN(C1)C3c1ccccc1O)C2=O (stereo not given)	none
O=C(Nc1cnc2sc3cc(F)ccc3n2c1=O)c1ccc(Cl)cc1	none
COc1cccc(C2CC(=O)N3CN(C4CCCCC4)CSC3=C2C#N)c1 (stereo not given)	CDC25B CDK2 inh 5.3
CCc1ccc(-n2c(C)nnc2SCc2nc(-c3ccc(OC)cc3OC)no2)cc1	none
O=c1c(-c2cc(O)c(O)c(O)c2)coc2cc(O)c(O)c(O)c12	TAR Tat displ 26 (no result: CDC25B CDK2 inh)
COc1cc(OC)c(NC(=O)Nc2nnc(N3CCCCC3)s2)cc1Cl	none
O=C1c2ccccc2-c2onc3c(N4CCOCC4)cc(Nc4ccc(F)cc4)c1c23	CDC25B CDK2 inh 12.7
CCCc1cc(=O)n2nc(N3CCC(C(=O)N4CCN(CC)CC4)CC3)sc2n1	none
c1ccc(-c2noc(-c3cccnc3NC3CCCC3)n2)cc1	none
Cc1nc2nc(NC(=O)C3CCCO3)[nH]n2c(=O)c1Cc1ccccc1 (stereo not given)	none
CCn1cnc2cc(NCc3nc4ccccc4n3C)ccc21	none
CC1CCCCC1NC(=O)CN1C(=O)CSc2ncccc21 (stereo not given)	none
Brc1ccc(Nc2nc(-c3ccncc3)cs2)cc1	none
COc1cc(C2C(=O)N(C3CCCCC3)CC(=O)N2Cc2cccs2)ccc1OC(C)C (stereo not given)	none (no result: TAR Tat displ)
FC(F)(F)C(=C(SSCc1ccccc1)C(F)(F)C(F)(F)F)C(F)(F)F	CDC25B CDK2 inh 4.3 (no result: TAR Tat displ)
CSc1ccccc1C(=O)c1ccccc1C(=O)O	none (no result: TAR Tat displ)
COc1ccc(C2CC(=O)N3CN(CCC(C)C)CSC3=C2C#N)cc1OC (stereo not given)	CDC25B CDK2 inh 4.7
CCOC(=O)c1sc(NC(=O)C(CC)Sc2nnc3c4ccccc4n(CC)c3n2)nc1C (stereo not given)	none
CCC(=O)Nc1ccc2c(c1)sc(=O)n2C	none (no result: CDC25B CDK2 inh)
CCOC(=O)c1nc(N)c(=O)n(-c2ccc(C)cc2)n1	none (no result: TAR Tat displ)
CCCCCn1c(=O)c2c(nc3n2CCN3c2ccc(C)cc2)n(C)c1=O	TAR Tat displ 5.2 (no result: CDC25B CDK2 inh)
Cc1nc(-c2ccccc2)sc1C(=O)Nc1sc2c(c1C#N)CCC2	TAR Tat displ 16.7
CCOc1ccc2nc(SCC(=O)Nc3ccc4ccccc4c3)sc2c1	none (no result: TAR Tat displ)
Cc1c(C(=O)N2CCCC2)c(S(=O)(=O)NCc2ccc3c(c2)OCO3)c(C)n1C	none (no result: CDC25B CDK2 inh)
Oc1ccc(CN2CCN(c3ccccc3)CC2)c2cccnc12	none (no result: CDC25B CDK2 inh)
C=CCNC(=O)c1ccc2snnc2c1	none
COc1ccccc1Nc1nc(-c2cc3c(ccc4ccccc43)oc2=O)cs1	none (no result: TAR Tat displ)
Fc1ccccc1-c1nc(-c2ccccn2)no1	none (no result: TAR Tat displ)
N#CC1=C2SCN(c3ccccc3F)CN2C(=O)CC1c1ccc(Br)cc1 (stereo not given)	none
COC(=O)c1cc(=O)c(O)c2c(O)c(O)ccc2c1	TAR Tat displ 25 (no result: CDC25B CDK2 inh)
Oc1cccc(Nc2nc(-c3cccnc3)cs2)c1	none
CC1(C)CC(=O)C2=C(C1)NC(=O)CC2c1ccc(F)c(Br)c1 (stereo not given)	none
O=C(O)c1ccccc1Nc1cc(N2CCCC2)c2noc3c2c1C(=O)c1ccccc1-3	TAR Tat displ 7.52
C=CCN1/C(=C/c2cc[n+](C)cc2)Sc2ccccc21	TAR Tat displ 4.1
Cc1ccc(Cl)cc1-n1ncc2c(N(C)C)ncnc21	none (no result: CDC25B CDK2 inh)
CNC(=O)c1ccc(N(Cc2ccccc2Cl)C2=NC3CS(=O)(=O)CC3S2)cc1 (stereo not given)	none
O=C(NC1CCSC1=O)c1cccc(C(=O)NC2CCSC2=O)c1 (stereo not given)	TAR Tat displ 26.1
Cc1nn2cc(-c3ccccc3)cc2c2c(C)n(Cc3ccccc3)c(C)c12	none
CCOc1ccc(S(=O)(=O)c2c[nH]c3cc4c(cc3c2=O)OCCO4)cc1	none
CCCn1c(NCc2ccco2)nc2ccccc21	none
CNC(=O)C1=Cc2sc(C)c(C)c2CS1	none (no result: CDC25B CDK2 inh)
O=C(COCc1cc(-c2ccco2)on1)NCc1ccc2c(c1)OCO2	none (no result: CDC25B CDK2 inh)
N#CC1=C2SCN(c3ccccc3)CN2C(=O)CC1c1cccc(Br)c1 (stereo not given)	CDC25B CDK2 inh 6.86
C=CC(=C)CC(NC)c1ccccc1 (stereo not given)	CDC25B CDK2 inh 16
CCC(=O)n1/c(=N/C(=N)N)nc(C)c2ccc(C)cc21	CDC25B CDK2 inh 9 (no result: TAR Tat displ)
Cc1ccc(S(=O)(=O)Nc2cc(Cl)c(O)c3ncccc23)cc1	CDC25B CDK2 inh 14
CC1CCC(NC(=O)C2CCN(C(=O)c3cc4sccc4n3C)CC2)CC1 (stereo not given)	none
CN(CC(=O)NC1CCCCCCC1)S(=O)(=O)c1ccc2c(c1)n(C)c(=O)c(=O)n2C	none (no result: TAR Tat displ)
CCN1C(=O)C2(c3ccccc31)C(C(=O)Nc1cccc(SC)c1)CC1CSCN12 (stereo not given)	TAR Tat displ 20 (no result: CDC25B CDK2 inh)
CCc1ccc(-c2cc(C)no2)cc1S(=O)(=O)N(C)C1CCCCC1	none (no result: CDC25B CDK2 inh)
O=C(c1ccncc1)N(c1ccc2oc3c(c2c1)CCCC3)S(=O)(=O)c1cccs1	none (no result: TAR Tat displ)
CCOC(=O)N1CCN(C(=O)CC(C)S(=O)(=O)c2ccc3c(c2)NC(=O)CO3)CC1 (stereo not given)	none (no result: CDC25B CDK2 inh)
CCCNC(=O)C1CCN(c2nnc(N3CCCC3=O)s2)CC1	none
COCCNC(=O)Nc1ccc2nc(NS(C)(=O)=O)sc2c1	none (no result: CDC25B CDK2 inh)
CN(Cc1ccccc1)C(=O)Nc1noc2c1COc1ccccc1-2	none (no result: CDC25B CDK2 inh)
Oc1cccc(-c2nc3ncccn3c2Nc2ccc(Cl)cc2)c1	none
N=C1C(c2nc3ccccc3[nH]2)=C(O)CN1c1ccc(F)cc1	none
CCOC(=O)CSc1nc2ccccc2c(=O)n1Cc1cccs1	none (no result: CDC25B CDK2 inh)
FC(F)(F)C(=C(N=C(Cl)SOCc1ccccc1)C(F)(F)C(F)(F)F)C(F)(F)F	none (no result: TAR Tat displ)
CSc1ccc(CCNC(=O)Nc2ccc3snnc3c2)cc1	none
Cc1ccc2nc(NC3=NCN(C(C)C)CN3)nc(C)c2c1	CDC25B CDK2 inh 8.1

High-throughput results from PubChem.
